Compound activity as filed in PubChem.
Sampled rows, rich in hits. Any-hit rate of the full collection: about 3.2%.
Kir21 inh – inhibitors of mouse Kir2.1 inward-rectifier potassium channel. HEK293-Kir2.1, FluxOR thallium flux fluorescence; hits give low values. B-score at 10 µM. 0.85% of 310,000 active. AID 1672;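 active = fluorescence ratio B-score at or below minus 3 SD of library scores, with starting-brightness B-score within 2 SD, cut at about -4.2 in these data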;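 also: channel flux triggered by added potassium and thallium sulfate stimulus; B-score of peak minus minimum fluorescence over baseline after thallium stimulus; more negative B-score means stronger Kir2.1 block with less thallium influx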
Target sequence (P35561 whole entry, looked up): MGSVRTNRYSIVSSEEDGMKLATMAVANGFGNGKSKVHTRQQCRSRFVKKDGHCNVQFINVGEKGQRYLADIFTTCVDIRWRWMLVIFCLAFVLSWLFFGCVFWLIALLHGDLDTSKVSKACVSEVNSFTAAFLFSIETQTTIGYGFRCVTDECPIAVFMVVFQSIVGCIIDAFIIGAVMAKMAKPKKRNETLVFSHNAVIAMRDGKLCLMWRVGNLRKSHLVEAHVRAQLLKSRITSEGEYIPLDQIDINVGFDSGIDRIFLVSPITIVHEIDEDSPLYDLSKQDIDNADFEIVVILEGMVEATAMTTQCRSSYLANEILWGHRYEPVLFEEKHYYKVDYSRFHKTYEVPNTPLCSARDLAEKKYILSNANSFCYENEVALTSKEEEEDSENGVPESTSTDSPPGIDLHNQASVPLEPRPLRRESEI
Rce1 inh – yeast Ras-converting enzyme inhibition; Q03530; yeast membranes, quenched prenylated peptide cleavage fluorescence; calls only; 0.27% of 290,000 active; AID 2563;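 active = fall in fluorescence gain of 50% or more versus controls, with final raw signal at or below 3038400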;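 also: plate controls were neutral control wells for no effect and wells lacking membranes for full effect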
TMEM16A inh – inhibitors of mouse TMEM16A calcium-activated chloride channel; HEK293 TMEM16A/YFP iodide influx fluorescence, ionomycin; normalized B-score (activity score, 25-100; higher = stronger inhibition) at 10 µM; 1.2% of 310,000 active;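 active = ratio plate-corrected score three or more library SD toward inhibition, starting fluorescence score within five deviations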;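 also: score derived from kinetic fluorescence span divided by baseline fluorescence per well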
CHT allo act – allosterically activates the human high affinity choline transporter; Q9GZV3; CHT-expressing cells, membrane potential dye, choline EC20; hits give high values; LV-AA mutant CHT in HEK293 cells; B-score at 10 µM; 0.49% of 310,000 active;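 active = initial fluorescence not abnormally high and integrated response B-score, plate-corrected, over 3 SD above library mean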
CHT inh – human CHT choline transport inhibition; Q9GZV3; B-score at 10 µM; AID 488975; 0.86% of 310,000 active; CHT-expressing cells, membrane potential dye, choline response; hits give low values;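 active = B-score over 3 SD under the library average, and starting fluorescence ratio not unusually high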;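 also: choline stimulus applied at its EC90 after an EC20 pre-addition; B-score computed on integrated fluorescence ratio after choline addition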
TMEM16A act – mouse TMEM16A channel activation, primary screen. 0.3% of 340,000 active. B-score at 10 µM. Q8BHY3. HEK293 TMEM16A/YFP-H148Q/I152L, iodide quench fluorescence; hits give low values;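 active = fluorescence-ratio B-score plate-corrected deviation score at least 3 library SD below zero, with starting fluorescence score within 5 deviations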;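 also: channel opened by trigger with iodide after compound preincubation; score built on the fluorescence ratio of max minus min over baseline; more negative score means more quench and so TMEM16A activation or potentiation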
CHT block conf – human CHT inhibition, confirmatory screen; shares compounds with CHT inh; CHT-expressing cells, choline membrane potential dye; LV-to-AA substituted CHT, HEK293 cells; CHT activity remaining % of control (hits give low values), % at 10 µM; 70% of 2,400 active;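 active = choline transporter activity left, mean of duplicates at 10 µM, below buffer-only control mean minus 3 SD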;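 also: depolarization triggered by choline at its EC90 following an EC20 pre-addition; 0% = hemicholinium-3 full block and 100% = buffer-only control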
HEK293 CHT ctr – counter-screen for CHT inhibitors: effect in parental HEK293 cells. shares compounds with CHT inh. membrane potential dye, choline response; active = decrease or increase beyond buffer ±3SD. membrane potential ratio readout (active if shifted either direction beyond buffer ±3SD; no single direction) at 10 µM. 4% of 2,400 active. AID 493222;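 also: parental cells lack the transporter so any hit is non-specific; ratio is peak minus trough fluorescence over baseline after EC90 choline challenge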
CHT activ conf – human CHT activation, confirmatory screen; CHT-expressing cells, membrane potential dye fluorescence (FDSS); % of choline EC20–EC90 response window; HEK293 expressing CHT LV-AA mutant; choline added at its EC20; AID 504833; shares compounds with CHT allo act; activation, % at 10 µM; 91% of 2,500 active;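 active = primary screen active, with duplicate mean activation above negative control mean plus 3 SD, cut at about 11% in these data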
HEK293 MP dye – CHT activator counter-screen hit in parental HEK293 cells; membrane potential dye fluorescence (FDSS); measured after EC20 choline addition; shares compounds with CHT allo act; 62% of 2,500 active; ratio readout change at 10 µM, hits read low; AID 623908;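 active = duplicate-averaged ratio beyond 3 SD from buffer wells, up or down, though filed actives are nearly all decreases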
Active calls of the source: *; ! = repeats disagree.

O=c1oc2ccccc2c(O)c1[C@H]1c2ccc(O)cc2Oc2c1c(=O)oc1ccccc21 was read as Kir21 inh 1.5, Rce1 inh inactive, TMEM16A inh inactive, CHT allo act inactive, CHT inh inactive and TMEM16A act inactive.
Screening Cc1ccc(OCCSC2=NN2c2cc(C)nc(N)n2)cc1 returned Kir21 inh -0.74, Rce1 inh inactive, TMEM16A inh inactive, CHT allo act inactive, CHT inh -11*, TMEM16A act inactive, CHT block conf 23%* and HEK293 CHT ctr inactive.
`Cc1ccccc1-n1c(O)c(/C=C2/C(c3ccccc3)=Nc3ccccc32)c(=O)[nH]c1=O` gave Kir21 inh -1.8, Rce1 inh inactive, TMEM16A inh inactive, CHT allo act inactive, CHT inh -5.2*, TMEM16A act inactive, CHT block conf 53%* and HEK293 CHT ctr inactive.
For COc1ccccc1N1C(=O)CC(=O)NC1=O the results were Kir21 inh -0.43, Rce1 inh inactive, TMEM16A inh inactive, CHT allo act inactive, CHT inh inactive and TMEM16A act inactive.
`CCc1c(C)nc(N)nc1N1N=C1SCCOc1ccccc1` gave Kir21 inh 1.3, Rce1 inh inactive, TMEM16A inh inactive, CHT allo act inactive, CHT inh -7.7*, TMEM16A act inactive, CHT block conf 12%* and HEK293 CHT ctr inactive.
`Cc1[nH]n(-c2ccccc2)c(=O)c1C(c1ccc([N+](=O)[O-])cc1)c1c(C)[nH]n(-c2ccccc2)c1=O` gave Kir21 inh 0.2, Rce1 inh inactive, TMEM16A inh inactive, CHT allo act inactive, CHT inh -6.2*, TMEM16A act inactive, CHT block conf 36%* and HEK293 CHT ctr inactive.
Screening CC[N+](CC)(CC#CCO)CC#Cc1ccccc1 returned Kir21 inh -1.8, Rce1 inh inactive, TMEM16A inh inactive, CHT allo act inactive, CHT inh -8.6*, TMEM16A act inactive, CHT block conf 35%* and HEK293 CHT ctr inactive.
For COC(=O)C1=C(c2ccc(OC(F)(F)F)cc2)C[C@@H]2CC[C@H]1N2C(=O)N1CCCC1 the results were TMEM16A act inactive.
`CC1=NCCc2c1[nH]c1ccccc21` gave Kir21 inh -1.4, Rce1 inh inactive, TMEM16A inh inactive, CHT allo act inactive, CHT inh -7.8*, TMEM16A act inactive, CHT block conf 34%* and HEK293 CHT ctr inactive.
CCOc1ccc(-n2c(O)c(C=NCCN(CC)CC)c(=O)[nH]c2=O)cc1 was read as Kir21 inh 0.08, Rce1 inh inactive, TMEM16A inh inactive, CHT allo act inactive, CHT inh -6.3*, TMEM16A act inactive, CHT block conf inactive and HEK293 CHT ctr inactive.
Screening Cc1cccc(-n2c(O)c(/C=C3/C(c4ccccc4)=Nc4ccccc43)c(=O)[nH]c2=O)c1 returned Kir21 inh 0.95, Rce1 inh inactive, TMEM16A inh inactive, CHT allo act inactive, CHT inh inactive and TMEM16A act inactive.
`COc1ccc(-n2nc(C(=O)NCC(=O)N3CCC4(CC3)OCCO4)c3ccccc3c2=O)c(OC)c1` gave Kir21 inh -0.69, Rce1 inh inactive, TMEM16A inh inactive, CHT allo act inactive, CHT inh inactive and TMEM16A act inactive.
Screening Cc1cccc(N2CCc3c2nc2ccccc2c3N)c1 returned Kir21 inh -1.8, Rce1 inh inactive, TMEM16A inh inactive, CHT allo act inactive, CHT inh -9.3*!, TMEM16A act inactive, CHT block conf 56%*, HEK293 CHT ctr inactive, CHT activ conf 33* and HEK293 MP dye -56*.
For N#CC(C#N)=Cc1ccc(O)c(O)c1 the results were TMEM16A inh inactive, CHT allo act inactive, CHT inh inactive and TMEM16A act inactive.
`CC1C=CCCC12C(=O)NC(=O)NC2=O` (stereo not given) gave TMEM16A act inactive.
`CN(C)C(=O)Oc1ccc2c(c1)O/C(=C\c1cccc(Cl)c1)C2=O` gave Kir21 inh -0.09, Rce1 inh inactive, TMEM16A inh inactive, CHT allo act inactive, CHT inh inactive and TMEM16A act inactive.
Screening CCOC(=O)c1c(N)n(CCN2CCCCC2)c2nc3ccccc3nc12 returned Kir21 inh 0.17, Rce1 inh inactive, TMEM16A inh inactive, CHT allo act inactive, CHT inh inactive, TMEM16A act inactive, CHT activ conf 29* and HEK293 MP dye -42*.
Screening CN1CCN(c2c(C#N)c(C(F)(F)F)nn2C)CC1 returned Kir21 inh 0.08, Rce1 inh inactive, TMEM16A inh inactive, CHT allo act inactive, CHT inh inactive and TMEM16A act inactive.
Screening CC(=O)O/C(=C1\CC2C3CC=C4CC(OC(C)=O)CCC4(C)C3CCC2(C)C1=O)C(F)(F)F (stereo not given) returned TMEM16A act inactive.
